Drawing on PubChem BioAssay (EPA / NIEHS), this text covers outcome and AC50 for 25 molecules.

Records with an inconclusive call do not appear. The source made the active and inactive calls. How the source made its calls: active means hit-call score of the fitted dose curve at least 0.9, where 1 is the maximum; inconclusive means response in the unintended direction; inactive means score below 0.9.

Read-out in this assay: HMG-CoA synthase (HMGCS2), HMGCS2 (gene 3158)
In words: CLD_HMGCS2_6hr: CellzDirect (CLD) Gene Expression Assay for HMG-CoA synthase (HMGCS2) at 6 hours (AID 2283682).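 Further: actives raise HMGCS2 transcript above the 0.2% DMSO vehicle baseline.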 The protocol: CLD_6hr is a cell-based, multiplexed-readout assay that uses hepatocyte, a human liver primary cell, with measurements taken at 6 hours after chemical dosing in a 96-well plate.CLD_HMGCS2_6hr is one of 16 assay component(s) measured or calculated from the CLD_6hr assay. It is designed to make measurements of mRNA induction, a form of inducible reporter, as detected with chemiluminescence signals by Quantitative Nuclease Protection Assay (qNPA) technology.Data from the assay component CLD_HMGCS2_6hr was analyzed at the endpoint, CLD_HMGCS2_6hr, in the positive analysis fitting direction relative to DMSO as the negative control and baseline of activity. Using a type of inducible reporter, gain-of-signal activity can be used to understand changes in the reporter gene as they relate to the gene HMGCS2. Furthermore, this assay endpoint can be referred to as a primary readout. To generalize the intended target to other relatable targets, this assay endpoint is annotated to the lyase intended target family, where subfamily is HMG-CoA synthase.
Human hepatocyte cultures were treated daily for two consecutive days with fresh dosing solutions containing appropriate concentrations of the 320 ToxCast chemicals (chemical identities were blinded to CellzDirect and other ToxCast collaborators), vehicle control (0.2% DMSO), and positive control inducers as summarized in Table 1. Due to the large number of treatment groups and chemicals examined, the ToxCast chemicals were divided into two groups (spanning two independent cultures of hepatocytes from separate donor preparations (Hu778: ToxCast plates 1 and 2; Hu776: ToxCast plates 3 and 4). Each preparation of human hepatocyte cultures was treated with respective vehicle control, medium only control, set of six positive controls/reference chemicals for the five hepatic receptor pathways, and a subset of eight of the ToxCast chemicals (indoxacarb, pyrithiobac-sodium, norflurazon, cyhalofop-butyl, methomyl, thiram, acetochlor, and propiconazole). These replicate data, coupled with internal replicates designed within the blinded ToxCast chemical library, provided additional data to evaluate interindividual differences between hepatocyte preparations and their potential impact on chemical profiles.Cell morphology and integrity were evaluated using phase-contrast microscopy as an indicator of hepatocyte cell health (Tyson & Green, 1987). Cultures for each treatment group (i.e., media, vehicle [0.2% DMSO], positive control inducers [multiple concentrations], and the ToxCast chemicals [multiple concentrations]) were observed and cell morphology was assessed relative to vehicle control cultures at each harvest time point (0, 6, 24, or 48 h). […] Images were evaluated at the conclusion of the study to assess changes in cell integrity and account for the effects of chemical exposure on uncharacteristic changes in concentration-dependent gene expression profiles. The results from these determinations of apparent cytotoxicity were annotated (yes/no) alongside the corresponding qNPA data for reference.At the conclusion of each treatment period, hepatocyte cultures (96-well) were washed with 1 volume of HBSS, lysed by addition of 25 ul ArrayPlate lysis buffer (HTG, Tucson, AZ), and 70 ul/well of Denaturation Oil, denatured by incubation at 95C for 10 min, and frozen at approximately -70C until analysis by nuclease protection assay (qNPA) (Roberts et al., 2007). For qNPA analysis, cell lysates were thawed at 50C for approximately 30 min, qNPA probes were added, and samples were incubated at 95C for 10 min to begin the detection process by denaturing the target RNA, dissociating the duplexes and secondary structure hybridization. At the conclusion of the hybridization period, S1 nuclease reagent was added to each sample to digest all nonprotected nucleotides at 50C for 60-90 min. […]
For the molecule `CCC(O)=C1C(=O)CC(C(=O)O)CC1=O` (stereo not given), the result was inactive.
On the same count and under the same terms, the result for `CCN(CC)C(=O)c1cccc(C)c1` reads “inactive”; that for `CC(C)(c1ccc(O)cc1)c1ccc(O)cc1`, “inactive”.
Same read-out and setting: to `CC1(C)C(C=C(Cl)Cl)C1C(=O)OCc1cccc(Oc2ccccc2)c1` (stereo not given) belongs “inactive”.
For the molecule `N#CSCSc1nc2ccccc2s1`, the AC50 – broadly, the midpoint of the concentration-response curve, whichever way the signal moves – was 7.13 µM (active).
In the case of `C#CCOC(=O)[C@@H](C)Oc1ccc(Oc2ncc(Cl)cc2F)cc1`, the molecule was called inactive.
Same read-out and setting: the result for `COC(=O)c1c(Cl)nn(C)c1S(=O)(=O)NC(=O)Nc1nc(OC)cc(OC)n1` reads “inactive”.
On to `CC(C)(C)[C@@H](O)[C@@H](Cc1ccc(Cl)cc1)n1cncn1`, for which the concentration at half-maximal activity (AC50) was 1.9 µM (active).
`CN(C)C(=O)Nc1ccc(Cl)c(Cl)c1`: the call was inactive.
Same read-out and setting: to `Oc1ccc(C(c2ccc(O)cc2)C(Cl)(Cl)Cl)cc1` belongs “inactive”; to `COC(=O)c1ccc(I)cc1S(=O)(=O)NC(=O)Nc1nc(C)nc(OC)n1`, “inactive”; to `COc1c(Cl)ccc(Cl)c1C(=O)O`, “inactive”.
Same read-out and setting: to `COC(=O)c1ccccc1C(=O)O` belongs “inactive”; to `c1ccc(Nc2ccccc2)cc1`, “inactive”; to `CCCCOC(=O)C(C)Oc1ccc(Oc2ccc(C(F)(F)F)cn2)cc1` (stereo not given), “inactive”.
Same read-out and setting: the result for `CCOC(=O)COc1cc(-n2ncc(C(F)(F)F)c(C)c2=O)c(F)cc1Cl` reads “inactive”; that for `CCOC(=O)C(C)Oc1ccc(Oc2nc3ccc(Cl)cc3o2)cc1` (stereo not given), “inactive”; that for `CCC(C)OC(=O)N1CCCCC1CCO` (stereo not given), “inactive”.
In the case of `O=C(O)C1(C(=O)Nc2ccc(Cl)cc2Cl)CC1`, the result was inactive.
The same measure, in the same setting: to `CCCOC(=O)c1ccc(C(=O)OCCC)nc1` belongs “inactive”.
Consider `CCCCOC(=O)[C@@H](C)Oc1ccc(Oc2ccc(C(F)(F)F)cn2)cc1`, for which the outcome was inactive.
The same measure, in the same setting: to `CSC(=O)c1cccc2nnsc12` belongs “inactive”.
Same read-out and setting: the result for `C=CCOC(Cn1ccnc1)c1ccc(Cl)cc1Cl` (stereo not given) reads “inactive”; that for `CCCCC(CC)COC(=O)c1ccccc1C(=O)O` (stereo not given), “inactive”; that for `S=C([S-])NCCNC(=S)[S-].[Mn+2]`, “inactive”.
